Data published in PubChem BioAssay AID1117306 (National Center for Advancing Translational Sciences (NCATS), 2015).
The source made the active and inactive calls. Calls follow the shape of the full dose curve.

Settings: Ebola virus entry assay, blue channel imaging

SMILES	AC50	outcome
CCN(CC)CCNC(=O)c1c(C)[nH]c(/C=C2\C(=O)Nc3ccc(F)cc32)c1C	3.06 µM (active)	–
CC[C@]1(O)C[C@H]2CN(CCc3c([nH]c4ccccc34)[C@@](C(=O)OC)(c3cc4c(cc3OC)N(C=O)[C@H]3[C@@](O)(C(=O)OC)[C@H](OC(C)=O)[C@]5(CC)C=CCN6CC[C@]43[C@@H]65)C2)C1	0.153 µM (active)	–
CCC1=C[C@@H]2CN(C1)Cc1c([nH]c3ccccc13)[C@@](C(=O)OC)(c1cc3c(cc1OC)N(C)[C@H]1[C@@](O)(C(=O)OC)[C@H](OC(C)=O)[C@]4(CC)C=CCN5CC[C@]31[C@@H]54)C2	0.153 µM (active)	–
CN(C)CCOc1ccc(/C(=C(/CCCl)c2ccccc2)c2ccccc2)cc1	1.37 µM (active)	–
CC[C@H]1OC(=O)[C@H](C)[C@@H](O[C@H]2C[C@@](C)(OC)[C@@H](O)[C@H](C)O2)C(C)[C@@H](O[C@@H]2O[C@H](C)C[C@H](N(C)C)[C@@H]2O)[C@](C)(OC)C[C@@H](C)C(=O)[C@H](C)[C@@H](O)[C@]1(C)O (stereo not given in full)	6.85 µM (active)	–
CCCNCC(O)COc1ccccc1C(=O)CCc1ccccc1 (stereo not given)	9.68 µM (active)	–
CC[C@H]1OC(=O)[C@H](C)[C@@H](O[C@H]2C[C@@](C)(OC)[C@@H](O)[C@H](C)O2)[C@H](C)[C@@H](O[C@@H]2O[C@H](C)C[C@H](N(C)C)[C@@H]2O)[C@](C)(O)C[C@@H](C)CN(C)[C@H](C)[C@@H](O)[C@]1(C)O	4.32 µM (active)	–
COc1cccc2c1C(=O)c1c(O)c3c(c(O)c1C2=O)C[C@@](O)(C(C)=O)C[C@H]3O[C@H]1C[C@H](N)[C@H](O)[C@H](C)O1	3.43 µM (active)	–
CO[C@H]1C[C@@H]2CC[C@@H](C)[C@@](O)(O2)C(=O)C(=O)N2CCCC[C@@H]2C(=O)O[C@H]([C@@H](C)C[C@@H]2CC[C@H](O)[C@H](OC)C2)CC(=O)[C@H](C)C=C(C)[C@@H](O)[C@@H](OC)C(=O)[C@H](C)C[C@H](C)C=CC=CC=C1C	–	inactive
NCCCC(O)(P(=O)(O)O)P(=O)(O)O	–	inactive
COC(=O)Nc1nc2ccc(C(=O)c3cccs3)cc2[nH]1	0.611 µM (active)	–
Cc1nnc(C(C)C)n1C1C[C@H]2CC[C@@H](C1)N2CC[C@H](NC(=O)C1CCC(F)(F)CC1)c1ccccc1 (stereo not given in full)	–	inactive
C[C@@H]1O[C@@H](O[C@H]2CC[C@@]3(C)[C@H](CC[C@@H]4[C@H]3C[C@@H](O)[C@]3(C)[C@@H](C5=CC(=O)OC5)CC[C@]43O)C2)C[C@H](O)[C@@H]1O[C@H]1C[C@H](O)[C@H](O[C@H]2C[C@H](O)[C@@H](O)[C@@H](C)O2)[C@H](C)O1 (stereo in doubt)	–	inactive
COC(=O)Nc1nc2ccc(C(=O)c3ccccc3)cc2[nH]1	–	inactive
CC[C@]1(O)C[C@@H]2CN(CCc3c([nH]c4ccccc34)[C@@](C(=O)OC)(c3cc4c(cc3OC)N(C)[C@H]3[C@@](O)(C(=O)OC)[C@H](OC(C)=O)[C@]5(CC)C=CCN6CC[C@]43[C@@H]65)C2)C1	0.137 µM (active)	–
CCCCc1oc2ccc(NS(C)(=O)=O)cc2c1C(=O)c1ccc(OCCCN(CCCC)CCCC)cc1	4.85 µM (active)	–
CO[C@H]1C[C@@H]2CC[C@@H](C)[C@@](O)(O2)C(=O)C(=O)N2CCCC[C@@H]2C(=O)O[C@H]([C@H](C)C[C@@H]2CC[C@H](OCCO)[C@H](OC)C2)CC(=O)[C@H](C)C=C(C)[C@@H](O)[C@@H](OC)C(=O)[C@H](C)C[C@H](C)C=CC=CC=C1C	–	inactive
CCCSc1ccc2nc(NC(=O)OC)[nH]c2c1	–	inactive
CN1CCN(CCCN2c3ccccc3Sc3ccc(C(F)(F)F)cc32)CC1	9.68 µM (active)	–
COC1=CC(=O)C[C@@H](C)[C@]12Oc1c(Cl)c(OC)cc(OC)c1C2=O	–	inactive
